From PubChem BioAssay (Tox21) come the findings set out here.

Records with an inconclusive call do not appear. Values without a mark were called inactive. Calls of active or inactive are those of the source. Calls follow the shape of the dose curve; as a rule, active = well fitted cell-killing curve with a large enough effect in the repeat runs; inconclusive = weak or mixed curves; inactive = no such curve, though single readings can be large or run the other way.
% is scaled to controls: 0 for no effect and ±100 for the full control effect.

This test is described as follows: qHTS assay to identify small molecule agonists of the peroxisome proliferator-activated receptor delta (PPARd) signaling pathway - cell viability counter screen (AID 743211). Also: nearly all actives have a fitted effect of over 55% in size. As to conditions: PPARd-bla HEK293H viability, CellTiter-Glo luminescence, 17 h; series mostly up to 62.6 µM; activity change, negative = cytotoxicity: at the top concentration. An excerpt: U.S. Tox21 Program National Center for Advancing Translational Sciences [NCATS] NIH Chemical Genomics Center [NCGC] U.S. Environmental Protection Agency [EPA] National Institutes of Environmental Health Sciences [NIEHS] National Toxicology Program [NTP] U.S. Food and Drug Administration [FDA] Tox21 Assay Overview: The peroxisome proliferator-activated receptors (PPARs) are lipid-activated transcription factors of the nuclear receptor superfamily with three distinct subtypes namely PPAR alpha, PPAR delta (PPARd) and PPAR gamma. All these subtypes heterodimerizes with Retinoid X receptor (RXR) and have different physiological functions. […] To identify the compounds that activate PPAR-delta signaling, GeneBLAzer PPAR delta UAS-bla HEK293H cell line (Invitrogen, Carlsbad, CA, USA) containing a beta-lactamase reporter gene under the control of an Upstream Activator Sequence (UAS) was used to screen the Tox21 compound library. The cytotoxicity of the Tox21 compound library against the PPARd-bla cell line was tested in parallel by measuring the cell viability using CellTiter-Glo assay (Promega, Madison, WI) in the same wells.
Tox21 Assay Protocol Summary: PPARd-bla cells were dispensed at 3000 cells/6uL/well in 1536-well black wall/clear bottom plates using a Multidrop Combi (Thermo Fisher Scientific, Waltham, MA) dispenser. After the assay plates were incubated at 37 C and 5% CO2 for 5 h, 23 nL of compounds dissolved in DMSO, positive controls or DMSO only was transferred to the assay plate by a Pintool station (Kalypsys, San Diego, CA). The assay plates were incubated at 37C for 17 h. After 1 uL of LiveBLAzerTM B/G FRET substrate was added using a Bioraptr Flying Reagent Dispenser (FRD) workstation (Beckman Coulter, Indianapolis, IN, USA), the plates were incubated at room temperature for 2 h, and fluorescence intensity was measured by an Envision plate reader (PerkinElmer, Shelton, CT). For cell viability readout that measures cytotoxicity, 3 ul/well of CellTiter-Glo reagent was added into the assay plates using a Bioraptr FRD. After 30 min incubation at room temperature, the luminescence intensity in the plates was measured using a ViewLux plate reader (PerkinElmer).
Background: In qHTS, concentration-response curves come from the screen itself.
Regarding `O=C1CCCN1`, the compound was classed as inactive.

With `CC1OC(C)OC(C)O1` (stereo not given), the compound was called inactive.

`NCC(O)c1ccc(O)cc1` (stereo not given): the result was inactive.

As for `Cc1ccccc1O`, the compound was classed as inactive.

For the compound `CC(C)(C)OOC(C)(C)C`, the outcome was inactive.

`Nc1ccc(Br)cc1`: the “activity change, negative = cytotoxicity” value is -7.92%.

Take `O=NN1CCCC1`: the result was inactive.

Regarding `COC(=O)c1ccccc1N`, the outcome was inactive.

`Nc1ccc(Oc2ccc(N)cc2)cc1`: the call was inactive.

For the compound `CCCCN(CCCC)SN(C)C(=O)Oc1cccc2c1OC(C)(C)C2`, the “activity change, negative = cytotoxicity” value is -5.58% [at 81.1 µM].

Consider `Clc1ccc(Cl)cc1`, for which the compound was classed as inactive.

For `COC(=O)NS(=O)(=O)c1ccc(N)cc1`, the compound was called inactive.

For the compound `Cc1cc(Cl)ccc1O`, the compound was called inactive.

As to `O=c1ccc(=O)[nH][nH]1`, the compound was called inactive.

`C1CN2CCN1CC2`: the call was inactive.

As for `CN(C)CCO`, the result was inactive.

For `c1ccc2c(c1)oc1ccccc12`, the compound was called inactive.

`[N-]=[N+]=[N-]`: the result was inactive.

As for `CC(C)OC(=O)Nc1ccccc1`, the result was inactive.

As to `CC1C=[C-]C=C1.[C-]#[O+].[C-]#[O+].[C-]#[O+].[Mn]`, the compound was called inactive.

As for `COC(=O)c1ccccc1C(=O)OC`, the compound was classed as inactive.

For the compound `CC(C)=C[C@@H]1[C@@H](C(=O)OCc2coc(Cc3ccccc3)c2)C1(C)C`, the compound was classed as inactive.

For `CCCCOC(=O)c1ccccc1C(=O)OCCCC`, the outcome was inactive.

On to `CNC(=O)Oc1ccccc1OC(C)C`, for which the compound was called inactive.

On to `CC(Br)C(=O)O` (stereo not given), for which the call was inactive.

As to `CN(C)N=O`, the outcome was inactive.

For `Cc1ccc(N)cc1Cl`, the outcome was inactive.

Turning to `CCOP(OCC)OCC`, the outcome was inactive.

In the case of `Cn1cc(-c2ccccc2)c(=O)c(-c2cccc(C(F)(F)F)c2)c1`, the result was inactive.

On to `COCCl`, for which the outcome was inactive.

Turning to `CON(C)C(=O)Nc1ccc(Cl)c(Cl)c1`, the compound was classed as inactive.

Take `O=c1[nH]c(=O)[nH]c(=O)[nH]1`: the “activity change, negative = cytotoxicity” value is 8.78%.

Regarding `Cc1ccc(N)cc1N`, the call was inactive.

Turning to `CC(C)C1(C)N=C(c2nc3ccccc3cc2C(=O)O)NC1=O` (stereo not given), the compound was classed as inactive.

Consider `CCC(C)(CC)c1cc(NC(=O)c2c(OC)cccc2OC)on1`, for which the “activity change, negative = cytotoxicity” value is 2.74%.

As to `C#CC(C)(C)NC(=O)c1cc(Cl)cc(Cl)c1`, the call was inactive.

In the case of `Cc1cccc([N+](=O)[O-])c1`, the compound was classed as inactive.

As for `CCC[CH2][Sn]([Cl])([Cl])[Cl]`, the compound was called inactive.

For `c1ccc(-c2ccccc2)cc1`, the outcome was inactive.

In the case of `CCCCCCCCCCCC#N`, the compound was called inactive.
